# Compound activity deposited in PubChem by National Center for Advancing Translational Sciences (NCATS).
# The list is not random: actives were taken first. Their share in the collection is about 5.9%.
# HEK293 tox = cytotoxic in the GLP-1 receptor inverse agonist counter-screen; Potency, µM (highest dose often 38.3 µM), for inactives: at the highest dose activity change, negative = inhibition, hits mostly inhibitors; 0.13% of 410,000 active; HEK293 cAMP-luciferase reporter cells, luminescence, 24 h;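 also: loss of luciferase light is scored as toxicity; % is scaled to controls: 0 for no effect and ±100 for the full control effect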
#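 Luminescence readout: signal drop marks cytotoxicity. Plated cells grew 12 h at 37 °C, 5% CO2, received 23 nL compound for 24 h, then got luciferase reagent, read after 12 min at RT.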
# GLP-1R agonist = GLP-1 receptor (human) agonism; HEK293 GLP-1R CRE-luciferase, luminescence, 4-6 h; cells express a hypersensitive GLP-1R form; Potency, µM (highest dose often 45.6 µM), inactives show at the top dose activation, most hits filed as activators; 0.007% of 380,000 active; P43220; also: % of control where 0% means no effect
# Gal4-VP16 FLuc = Gal4-VP16 reporter inhibition counter-screen; Drosophila S2 Gal4-VP16 UAS-luciferase, luminescence, 20 h; Potency, µM (series often up to 53.6 µM), for inactives: at the top dose activity, negative = inhibition, usual class: inhibitors; 3.5% of 310,000 active; AID 2546;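 also: Gal4-VP16 expression switched on by copper sulfate through the metallothionein promoter; % is scaled to controls: 0 for no effect and ±100 for the full control effect; nearly all actives have a fitted effect of over 50% in size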
# GLP1R inv ag = inverse agonists of human GLP-1 receptor; HEK293 GLP-1R CRE-luciferase, luminescence, 24 h; GLP-1R form is constitutively active; AID 624417; 1.6% of 410,000 active; P43220; Potency, µM (doses to about 38.3 µM), inactives show at the top dose activity change, negative = inhibition, most hits filed as inhibitors; also: % is scaled to controls: 0 for no effect and ±100 for the full control effect; nearly all actives have a fitted effect of over 55% in size
#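 Stable HEK293 clone (constitutively active GLP-1R + cAMP-response luciferase); 200 cells/uL plated, 12 h pre-culture, compound 24 hr, 37 deg C/5% CO2; detection reagent 12 min RT; luminescence.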
# RORg inh = blocks mouse ROR gamma transcriptional activity. P51450. Drosophila S2 Gal4-RORgamma UAS-luciferase reporter, 20 h. Potency, µM (highest dose often 53.6 µM), for the others: at the highest dose activity change, negative = inhibition, hits mostly inhibitors. 5.4% of 310,000 active; also: % is scaled to controls: 0 for no effect and ±100 for the full control effect; nearly all actives have a fitted effect of over 60% in size
# Target sequence (P51450 whole entry, looked up, the tested form may be a part): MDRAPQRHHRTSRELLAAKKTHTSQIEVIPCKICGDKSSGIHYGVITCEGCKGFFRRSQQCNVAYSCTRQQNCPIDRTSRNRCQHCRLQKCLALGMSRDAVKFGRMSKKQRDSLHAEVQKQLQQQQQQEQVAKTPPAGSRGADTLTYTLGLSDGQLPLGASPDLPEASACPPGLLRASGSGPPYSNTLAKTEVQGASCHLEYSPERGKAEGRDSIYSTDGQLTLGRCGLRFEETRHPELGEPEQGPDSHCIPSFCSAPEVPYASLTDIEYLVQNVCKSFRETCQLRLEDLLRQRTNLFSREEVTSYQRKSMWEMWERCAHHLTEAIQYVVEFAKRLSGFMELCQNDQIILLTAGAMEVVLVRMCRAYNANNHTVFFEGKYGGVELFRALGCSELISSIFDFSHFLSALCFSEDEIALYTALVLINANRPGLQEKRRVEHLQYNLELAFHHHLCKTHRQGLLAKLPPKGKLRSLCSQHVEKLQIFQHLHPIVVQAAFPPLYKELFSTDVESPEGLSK
#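 Stably transfected Drosophila Schneider cells are the test system, with ROR gamma fused to Gal4 and luciferase under UAS control; luminescence is read after 20 hr of 700 uM copper sulfate induction at ambient temperature.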
# Active calls of the source: *; ? = inconclusive; · = no result shown; [ ] = another dose, or the depositor's remark. Calls follow the shape of the dose curve; as a rule, active = well fitted curve in the direction sought with a large enough effect; inconclusive = small, poorly fitted or top-dose-only effect, or another doubt; inactive = no such curve, though single readings can be large; an effect the other way counts as inactive or inconclusive. Potency is read from the fitted curve at half-maximal effect.
SMILES,HEK293 tox,GLP-1R agonist,Gal4-VP16 FLuc,GLP1R inv ag,RORg inh
COc1ccc(C(=O)NC(=S)NCc2ccccc2)cc1OC,-29%,29%,?,13%,3.2µM*
Cc1cc(-c2nc3ccccc3s2)ccc1N,19%,-16%,·,7.9µM*,·
NC(=O)CSc1nnc(Cn2cnc3ccccc32)o1,-1%,2%,-20%[10 µM],-10%,28%
CC(C)COc1ccc(CNC(=S)N/N=C/c2ccc([N+](=O)[O-])cc2)cc1,-11%,0%,4.5µM*,11%,1.4µM*
Cc1ccc(S(=O)(=O)N(C)c2ccc(C(=O)NCC(c3ccco3)N(C)C)cc2)cc1 (configuration not stated),-16%,-3%,·,7.1µM*,·
CCCN(CC(=O)Nc1ccccc1Br)CC(=O)Nc1ccc(F)c(F)c1F,-16%,19%,4%,?,-3%
CCCn1c(C(O)c2ccc(C)cc2)nc2ccccc21 (configuration not stated),4%,-2%,?,?,2.8µM*
Cc1ccc(/C=N/NC(=O)c2c(C)nc3ccc(Br)cn23)cc1,-25%,-2%,?,?,7.1µM*
Cc1ccc(-c2cc(C(=O)N/N=C/C=C/c3ccccc3)n[nH]2)s1,-24%,-2%,7.1µM*,?,4µM*
C/C(Cn1nc([N+](=O)[O-])cc1C)=N\NC(=O)c1ccc(O)cc1O,-17%,-1%,14µM*,-12%,1.6µM*
Cc1nc(NC2CCCCC2)c2nc(-c3ccccc3)n(CC3CCN(C)CC3)c2n1,·,·,-14%,·,-4%
CCCCN(C)CCNC(=O)c1nn(-c2ccc(OC)c(Cl)c2)c(=O)c2c1c1ccccc1n2C,0%,·,·,1%,·
CCN(CC(=O)NCCc1ccc(S(N)(=O)=O)cc1)Cc1nc2ccccc2c(=O)[nH]1,6%,-7%,20µM*,2%,6.3µM*
C=CCOCC1CN2C(CCC(C)C2c2ccc(Br)cc2)C(=O)O1 (configuration not stated),·,·,1%[10 µM],·,-6%[10 µM]
O=c1[nH]c2ccc(Cl)cc2c(-c2ccccc2)c1SC(=S)N1CCOCC1,?,-21%,4.5µM*,?,1µM*
COc1ccc(C(=O)NC(=S)NCc2ccc(-c3nc4ccccc4o3)cc2)cc1OC,-5%,5%,2.5µM*,0%,1.3µM*
O=[N+]([O-])c1ccc(O)c(-c2nn[nH]n2)c1,-11%,-35%,-24%,6%,10µM*
COc1ccc(C2CCCN2C(=S)Nc2ccc(C)c(C)c2)cc1OC (configuration not stated),-8%,28%,?,-20%,13µM*
Cc1ccc(NC(=S)N2CCCCC2)cc1C,8%,9%,?,13%,4.5µM*
CCOC(=O)Cc1csc(NC(=O)c2ccc3ccccc3n2)n1,-29%,16%,?,-4%,6.3µM*
CC(=O)Oc1cc(OC(C)=O)c2c(=O)cc(-c3ccc(OC(C)=O)c(OC(C)=O)c3)oc2c1,·,·,35µM*,·,?
CC(=O)NNc1ncnc2c1cnn2-c1ccc(C)c(Cl)c1,18%,0%,?,12%,?
CC1(C)CC(NS(=O)(=O)c2ccc3ccccc3c2)CC(C)(C)N1,20%,4%,-5%,11µM*,-29%
O=C(NCCN1CCOCC1)C1(C(F)(F)F)C/C(=C/CCO)CCCO1 (configuration not stated),·,·,-1%,·,-20%
COc1cc2ccccc2cc1C(=O)NC(=S)Nc1nnn(C)n1,-19%,10%,1.1µM*,0%,1µM*
SMILES,HEK293 tox,GLP-1R agonist,Gal4-VP16 FLuc,GLP1R inv ag,RORg inh
Cc1cc(C)cc(NC(=O)CSc2oc(-c3cccs3)nc2S(=O)(=O)c2ccccc2)c1,-20%,·,·,16%,·
O=C(Nc1nnc(CCc2ccccc2)s1)c1cccc(F)c1,0%,1%,-17%,12%,18µM*
O=C(CCc1ccccc1)NNC(=O)c1ccccc1Br,5%,-16%,0%,11%,3%
C=CCC[C@@H](Cc1ccc(F)cc1)C(=O)OC[C@H](Cc1c[nH]c2ccccc12)NC(=O)[C@@H](CC=C)CC(=O)N[C@@H](CO)Cc1ccccc1,-20%,-1%,·,?,·
COc1ccc(CN2CCN(C(=O)CN3C(=O)C4C5C=CC(C5)C4C3=O)CC2)c(OC)c1OC (configuration not stated),-19%,2%,6.3µM*,-5%,-28%
Cc1ccccc1OCCCCc1c(C)n[nH]c1C,-3%,0%,13µM*,-16%,?
c1ccc(-c2csc3ncnc(NCCN4CCOCC4)c23)cc1,18%,-3%,?,?,-24%
O=c1c2ccccc2c(C=NCCc2ccccc2)c(O)n1Cc1ccccc1,12%,-19%,-4%,5µM*,-2%
O=C(c1ccc([N+](=O)[O-])cc1)N(Cc1ccco1)c1ccccn1,5%,·,·,20%,·
COc1cccc(C(=O)Nc2cccc(C(=O)OCc3cc(=O)n4c5c(sc4n3)CCCC5)c2)c1,1%,·,·,7%,·
CCOC(=O)CCCN1C(=O)CCn2nc(-c3cn(C)c4ccccc34)cc21,-7%,·,·,18%,·
C=CCNC(=O)c1ccc(OC)cc1,1%,-7%,-4%,6%,-14%
C/C(Cn1cnc([N+](=O)[O-])n1)=N\NC(=O)c1ccccc1F,-12%,7%,·,9%,·
CCOC(=O)c1ccc(NC(=O)CSc2c(C(C)C)cnc3c2c(=O)n(C)c(=O)n3C)cc1,5%,·,·,8%,·
